Laboratory results published in paper PMC5540273 (PLoS ONE, 2017).

Experiments:
Details in all cases: concentration: 1 μM, replicates: in singlicate; n = 1
[1] = test system: T1, RSK2(Kin.Dom.2-C-terminal)
T1 construct: gene RPS6KA3

[2] = test system: T2, RSK3(Kin.Dom.1-N-terminal)
T2 construct: gene RPS6KA2

[3] = test system: T3, RSK3(Kin.Dom.2-C-terminal)
T3 construct: gene RPS6KA2

[4] = test system: T4, RSK4(Kin.Dom.1-N-terminal)
T4 construct: gene RPS6KA6

[5] = test system: T5, RSK4(Kin.Dom.2-C-terminal)
T5 construct: gene RPS6KA6

S6K1 = test system: S6K1
SBK1 = test system: SBK1
SGK2 = test system: SGK2
SGK3 = test system: SGK3
SGK = test system: SGK
SIK2 = test system: SIK2
SIK = test system: SIK
SLK = test system: SLK
SNARK = test system: T6, SNARK
T6 construct: gene NUAK2

SNRK = test system: SNRK
SRC = test system: SRC
SRMS = test system: SRMS
SRPK1 = test system: SRPK1
SRPK2 = test system: SRPK2
SRPK3 = test system: SRPK3
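Also: KINOMEscan kinase panel screen.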

Row | SMILES | %Inh [1] [%] | %Inh [2] [%] | %Inh [3] [%] | %Inh [4] [%] | %Inh [5] [%] | %Inh (S6K1) [%] | %Inh (SBK1) [%] | %Inh (SGK2) [%] | %Inh (SGK3) [%] | %Inh (SGK) [%] | %Inh (SIK2) [%] | %Inh (SIK) [%] | %Inh (SLK) [%] | %Inh (SNARK) [%] | %Inh (SNRK) [%] | %Inh (SRC) [%] | %Inh (SRMS) [%] | %Inh (SRPK1) [%] | %Inh (SRPK2) [%] | %Inh (SRPK3) [%]
1 | O=C(Nc1ccc2c(c1)OCO2)NC1CCN(c2ccnc(Nc3ccc(F)cc3)n2)C1 (stereo not shown) [GSK1379724] | 0 | 0 | 0 | 0 | 0 | 6 | 13 | 0 | 0 | 0 | 0 | 0 | 10 | 0 | 0 | 0 | 0 | 0 | 0 | 5
2 | Cc1ccc(NC(=O)Nc2cccc(Cl)c2)cc1-c1ccc(C(=O)Nc2ccncc2)cc1 [GSK1398468] | 0 | 5 | 1 | 0 | 16 | 0 | 26 | 0 | 22 | 0 | 0 | 5 | 6 | 0 | 2 | 0 | 0 | 0 | 0 | 0
3 | Cc1c(O)cccc1Nc1ccnc2ccc(C(F)(F)F)cc12.Cl [GW466413] | 16 | 0 | 0 | 4 | 0 | 0 | 0 | 0 | 2 | 0 | 0 | 0 | 8 | 0 | 0 | 79 | 1 | 21 | 0 | 0
4 | O=c1cc(N2CCOCC2)nc2n(Cc3cccc(Cl)c3Cl)ccn12 [GSK2286295] | 8 | 0 | 28 | 0 | 1 | 0 | 9 | 14 | 9 | 22 | 0 | 0 | 17 | 0 | 0 | 3 | 0 | 34 | 0 | 0
5 | Fc1cccc(COc2nnc(-c3ccc4c(c3)CCO4)o2)c1 | 35 | 0 | 22 | 0 | 8 | 0 | 0 | 0 | 0 | 0 | 0 | 0 | 0 | 0 | 0 | 0 | 5 | 0 | 0 | 7
6 | O=C1NC(=O)C(N2CCc3ccccc32)=C1c1ccccc1Cl [SB-373598] | 2 | 0 | 1 | 3 | 6 | 0 | 69 | 2 | 3 | 0 | 6 | 0 | 29 | 11 | 1 | 18 | 98.3 | 0 | 0 | 33
7 | CC(C)(C)c1ccc(C(=O)Nc2cn3cc(-c4cccnc4)ccc3n2)cc1 | 0 | 13 | 36 | 4 | 47 | 11 | 23 | 0 | 13 | 0 | 25 | 22 | 19 | 5 | 20 | 3 | 0 | 15 | 0 | 0
8 | COc1ccc(C2=C(Nc3cccc(C(=O)O)c3)C(=O)NC2=O)cc1 [SB-390765] | 8 | 9 | 2 | 16 | 30 | 15 | 35 | 21 | 22 | 29 | 9 | 14 | 7 | 8 | 0 | 3 | 21 | 0 | 0 | 19
9 | Cl.NC(=O)c1cccc(Nc2nccc(Nc3ccc(Oc4cccc(Cl)c4)c(Cl)c3)n2)c1 [GW659008] | 16 | 0 | 18 | 0 | 19 | 0 | 0 | 0 | 0 | 0 | 5 | 12 | 32 | 0 | 0 | 25 | 37 | 0 | 0 | 13
10 | Clc1cc(Cl)cc(Nc2ccnc(Nc3cc(Cl)cc(Cl)c3)n2)c1 [GSK175726] | 7 | 0 | 4 | 13 | 22 | 0 | 9 | 0 | 13 | 3 | 0 | 8 | 8 | 10 | 0 | 49 | 11 | 0 | 0 | 0
11 | O=C(Nc1n[nH]c2nc(-c3nccs3)c(Br)cc12)C1CC1 [SB-742251] | 0 | 19 | 0 | 0 | 2 | 6 | 1 | 12 | 0 | 0 | 0 | 6 | 0 | 0 | 0 | 0 | 0 | 19 | 21 | 0
